Among the test systems are DU-145 prostate; K-562 leukemia; MALME-3M melanoma; MDA-MB-231 breast; RXF 393 renal; SF-268 CNS; SF-295 CNS; SF-539 CNS; UACC-257 melanoma; M14 melanoma; HCT-15 colon; HT29 colon; SNB-75 CNS; SNB-19 CNS; U251 CNS; SK-MEL-5 melanoma; UACC-62 melanoma; LOX IMVI melanoma; SK-MEL-28 melanoma; PC-3 prostate.
Holding throughout (assay): NCI-60 one-dose screen, 48 h (100 = growth as untreated, 0 = no growth, -100 = all killed)
Settings in all cases: 10 µM unless noted

The structures appear in SMILES notation. This is part of a sample that, as a whole, favours compounds with a hit. Of some 83,000 tested, about 20% had one in any assay.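 Step 1: grow cells in 96-well plates. Step 2: add test compound at a single concentration. Step 3: incubate 48 h. Step 4: record percent growth.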 A number with no mark means an inactive call. The source made the active and inactive calls. Rule for the calls: active = growth percent below 10; inactive = the rest.

As for `Cc1cc(C)c2nc3nc(C)cc(C)c3c(N)c2c1`, the growth in the experiment on DU-145 prostate was 15.5%; with K-562 leukemia it was 10% (active); with MALME-3M melanoma, 24%; with MDA-MB-231 breast, 30.2%; in the experiment with RXF 393 renal, 42.5%; in the experiment on SF-268 CNS it was 19.7%. The growth was 29.6% in the experiment with SF-295 CNS; 14.1% in the experiment with SF-539 CNS; 40.2% with UACC-257 melanoma; 34.1% in the experiment on M14 melanoma; 16.4% in the experiment with HCT-15 colon; 18% in the experiment on HT29 colon. The growth in the experiment on SNB-75 CNS is 52.7%; in the experiment with SNB-19 CNS it was 35.3%; in the experiment on U251 CNS, 15.3%; with SK-MEL-5 melanoma it was 26.8%; in the experiment with UACC-62 melanoma it was 41.8%; with LOX IMVI melanoma, 7.77% (active). Further, the growth in the experiment with SK-MEL-28 melanoma is 38.7%.

In the case of `Cn1cc(C(=O)c2nc(-c3c[nH]c4ccc(F)cc34)no2)c2cc(F)ccc21`, the growth in the experiment with DU-145 prostate is 101%; with K-562 leukemia it was 66.1%; with MALME-3M melanoma, 87.3%; in the experiment on MDA-MB-231 breast, 108%; in the experiment on RXF 393 renal, 108%; in the experiment on SF-268 CNS, 96%. The growth in the experiment on SF-295 CNS is 98%; with SF-539 CNS, 95.1%; in the experiment on UACC-257 melanoma, 99.2%; with M14 melanoma, 97%; in the experiment with HCT-15 colon it was 68.6%; in the experiment on HT29 colon it was 101%. Moreover, the growth was 79.8% with SNB-75 CNS; 101% in the experiment with SNB-19 CNS; 100% in the experiment with U251 CNS; 92.8% with SK-MEL-5 melanoma; 81.7% in the experiment on UACC-62 melanoma; 95.2% with LOX IMVI melanoma. For the same compound, the growth with SK-MEL-28 melanoma was 103%.

Regarding `FC(F)(F)c1[nH]ncc1-c1nc2ccc3n[nH]c(C#Cc4cccnc4)c3c2c2c1CCCC2`, the growth with DU-145 prostate was 45.1%; in the experiment with K-562 leukemia, 44.6%; in the experiment with MALME-3M melanoma, 22.8%; in the experiment on MDA-MB-231 breast, 51.7%; in the experiment with RXF 393 renal it was 21.4%; with SF-268 CNS, 49.6%. Further, the growth was 42.7% in the experiment with SF-295 CNS; 19.6% in the experiment on SF-539 CNS; 57.7% in the experiment with UACC-257 melanoma; 27.2% in the experiment on M14 melanoma; 36.1% with HCT-15 colon; 32.5% in the experiment on HT29 colon. Besides, the growth in the experiment on SNB-75 CNS was -10.9% (active); in the experiment on SNB-19 CNS, 59.9%; with U251 CNS, 54.7%; with PC-3 prostate, 47.1%; with UACC-62 melanoma, 26.8%; in the experiment with LOX IMVI melanoma it was 33.6%. Further, in the experiment with SK-MEL-28 melanoma, the growth was 32.4%.

On to `Cc1cn2c(/C=C3/C(=O)Nc4c3ccc3ccccc43)c(C(F)(F)F)nc2s1`, for which the growth is 4.07% (active) in the experiment on DU-145 prostate; 8.76% (active) in the experiment with K-562 leukemia; 42.4% in the experiment with MALME-3M melanoma; 38.1% in the experiment with MDA-MB-231 breast; -19.3% (active) with RXF 393 renal; 43.5% in the experiment with SF-268 CNS. In addition, the growth in the experiment with SF-295 CNS was 7.54% (active); with SF-539 CNS it was -5.73% (active); with UACC-257 melanoma, 54.4%; with M14 melanoma, 8.69% (active); in the experiment with HCT-15 colon, 27%; in the experiment with HT29 colon, 0.295% (active). Moreover, the growth in the experiment with SNB-75 CNS is -6.4% (active); in the experiment with SNB-19 CNS, 36.3%; in the experiment with U251 CNS it was 17.5%; with SK-MEL-5 melanoma, 24.7%; in the experiment on UACC-62 melanoma it was 31.6%; with LOX IMVI melanoma, 33.6%. Besides, the growth in the experiment on SK-MEL-28 melanoma is 58.4%.

With `O=C1c2cc3c(cc2-c2c1c1ccc(F)cc1c(=O)n2C[C@H](O)[C@@H](O)[C@H](O)CO)OCO3`, the growth in the experiment with DU-145 prostate is 2.47% (active); in the experiment on K-562 leukemia, 9.69% (active); in the experiment with MALME-3M melanoma, -54.6% (active); with MDA-MB-231 breast, 11.1%; in the experiment on RXF 393 renal, -47.1% (active); in the experiment on SF-268 CNS it was 11.2%. Besides, the growth is -0.994% (active) in the experiment with SF-295 CNS; -44.6% (active) with SF-539 CNS; -44.3% (active) in the experiment on UACC-257 melanoma; -14% (active) with M14 melanoma; 5.37% (active) with HCT-15 colon; -2.72% (active) in the experiment on HT29 colon. The growth with SNB-75 CNS was -38.4% (active); with SNB-19 CNS it was 4.38% (active); in the experiment with U251 CNS, -19.1% (active); in the experiment with PC-3 prostate it was 7.25% (active); in the experiment on UACC-62 melanoma, -55.5% (active); with LOX IMVI melanoma it was -30.4% (active). The growth with SK-MEL-28 melanoma was -37.6% (active).

For `COc1ccc(/C=C/c2nc3ccccc3nc2/C=C/c2ccc(OC)cc2)cc1`, the growth is 105% in the experiment with DU-145 prostate; 101% in the experiment on K-562 leukemia; 109% in the experiment on MALME-3M melanoma; 111% in the experiment on MDA-MB-231 breast; 80.3% in the experiment with RXF 393 renal; 99.5% in the experiment on SF-268 CNS. The growth with SF-295 CNS was 102%; in the experiment on SF-539 CNS it was 89.8%; with UACC-257 melanoma it was 106%; in the experiment with M14 melanoma, 93%; in the experiment with HCT-15 colon it was 94.5%; in the experiment on HT29 colon it was 95.1%. Besides, the growth in the experiment with SNB-75 CNS was 87.8%; in the experiment on SNB-19 CNS, 108%; with U251 CNS it was 95.4%; with PC-3 prostate it was 80.3%; with UACC-62 melanoma, 90%; in the experiment on LOX IMVI melanoma, 102%. Moreover, the growth with SK-MEL-28 melanoma was 102%.
